Measurements: PubChem BioAssay AID686979 (National Center for Advancing Translational Sciences (NCATS), 2013)
Screen size: about 420,000 compounds; about 50,000 (12%) were called active. Another 26% or so got no clear call; they are omitted. Calls follow the shape of the dose curve; as a rule, active = well fitted inhibition curve with a large enough effect; inconclusive = small, poorly fitted or top-dose-only effect; inactive = flat fitted curve, though single readings scatter. The full list was thinned out, with actives kept by preference.

Experiment: qHTS for Inhibitors of human tyrosyl-DNA phosphodiesterase 1 (TDP1): qHTS in cells in presence of CPT; also: nearly all actives have a fitted effect of over 55% in size
Details: chicken DT40 Tdp1-/-;hTDP1 cells + 20 nM CPT, ATP luminescence, 48 h; series mostly up to 46.2 µM; activity change, negative = growth inhibition: at the top concentration
Method in brief: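 Cell growth measured by CellTiter-Glo luminescence after a minimum 48 h, 37 C compound exposure with 20 nM CPT in Tdp1-knockout DT40 cells stably expressing hTDP1, seeded 400/well; qHTS titration format.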
% is scaled to controls: 0 for no effect and ±100 for the full control effect; potency is read from the fitted curve at half-maximal effect.

SMILES	activity change, negative = growth inhibition	Potency
O=c1[nH]c(/C=C/c2cccc(Br)c2)nc2ccccc12	-19.5% (inactive)	
COC(=O)C1=C(C(=O)OC)[C@@H]2N(Cc3ccccc3)c3ccccc3[C@@]23C[C@@H](C(=O)OC)N(S(=O)(=O)c2ccc(C(F)(F)F)cc2)C3=N1	-26.2% (inactive)	
O=C(COC(=O)c1cccc(Cl)c1)NC1CCCCCCC1	-6.99% (inactive)	
Cc1nc(SCC(=O)NC2CCCC2)[nH]c(=O)c1C	5.43% (inactive)	
O=C(c1ccc(C(F)(F)F)cc1)N1CCC(c2nc(-c3ccc(S(=O)(=O)N4CCCC4)cc3)no2)CC1		20.6 µM (active)
NC(=O)C1CCN(C(=O)c2ccc(F)c(S(=O)(=O)N3CCOCC3)c2)CC1	8.19% (inactive)	
COc1ccc(CC(NC(C)=O)C(=O)NC2CCN(C(=O)c3ccc(Cl)cc3)CC2)cc1 (configuration not stated)	8.85% (inactive)	
O=c1c2ccccc2nc2n1C1(CCCCC1)Cc1ccccc1-2		16.4 µM (active)
COC(=O)c1sccc1-n1cccc1C(=O)C(=O)N1CCCCC1	-5.51% (inactive)	
COc1ccc(C2/C(=C(/O)c3ccccc3)C(=O)C(=O)N2C)c(OC)c1 (configuration not stated)	0.256% (inactive)	
O=C(Nc1cc(C(F)(F)F)ccc1Cl)c1ccc2c(c1)CCN2S(=O)(=O)c1ccccc1		18.4 µM (active)
CC(=O)NCCc1ccc(S(=O)(=O)Nc2ccc(C)c(S(=O)(=O)N3CCOCC3)c2)cc1	-15.7% (inactive)	
Cc1cc(C)c2c3c(sc2n1)C(c1ccccc1)C(C#N)=C(N)O3 (configuration not stated)	-20.3% (inactive)	
NC(=O)c1ncn([C@@H]2O[C@H](CN=C3NS(=O)(=O)c4ccccc43)[C@@H](O)[C@H]2O)n1	-10.6% (inactive)	
CCN(CCCNC(=O)C1CCN(S(=O)(=O)c2cnc[nH]2)CC1)c1ccccc1	-22% (inactive)	
C[C@H]1CN([C@@H](C)CO)C(=O)CCCn2cc(nn2)CO[C@@H]1CN(C)S(=O)(=O)c1ccccc1C#N	0.957% (inactive)	
Cc1ccc(C(=O)NCCN2CCOCC2)cc1C	-17.7% (inactive)	
Cc1ccc(S(=O)(=O)N2CCOCC2)cc1NC(=O)c1ccncc1	-10.9% (inactive)	
Cc1ccc(-c2nc(CS(=O)(=O)CC(=O)NCc3ccc4c(c3)OCO4)c(C)o2)cc1	2.22% (inactive)	
C#CCNc1ccc(C(=O)OCC)cc1	1.67% (inactive)	
COc1cc(SC)ccc1C(=O)N(Cc1ccccc1)c1ccccc1	-29.6% (inactive)	
Cc1cccc(C(C)C)c1NC(=O)COC(=O)C1CC(=O)N(Cc2ccccc2)C1 (configuration not stated)	-15.7% (inactive)	
CCOC(=O)C1=CCC(c2ccc(F)cc2)N(S(=O)(=O)c2ccc(C)cc2)C1 (configuration not stated)		16.4 µM (active)
c1ccc2cc(CCCc3cc4ccccc4cn3)ncc2c1	-26.5% (inactive)	
CCc1nnc(SCc2cccc(F)c2)nc1CC	-1.89% (inactive)	
CN(C)S(=O)(=O)c1ccc(NC(=O)COC(=O)c2n[nH]c3ccccc23)cc1		14.6 µM (active)

SMILES	activity change, negative = growth inhibition	Potency
COc1ccc(OC)c(NC(=O)Cc2cccs2)c1	-28.1% (inactive)	
COC(=O)C(C)n1cnc2c(nnn2-c2cccc(Cl)c2)c1=O (configuration not stated)	-12.8% (inactive)	
COc1cccc(-c2nnc(NC(=O)c3ccc(S(=O)(=O)N(CC(C)C)CC(C)C)cc3)o2)c1		3.66 µM (active)
CCCCNC(=O)C1CCC(=O)N1CCc1ccccc1 (configuration not stated)	29.2% (inactive)	
CN(C)S(=O)(=O)c1ccc(Oc2ccc(S(=O)(=O)N(C)C)cc2)cc1		16.4 µM (active)
CCOC(=O)c1cc2c(=O)n3ccccc3nc2n(CCCOC)c1=NC(=O)C(C)Oc1ccccc1 (configuration not stated)	-8.14% (inactive)	
COc1cc(C2C(C(=O)c3sc(C)nc3C)=C(O)C(=O)N2CCN(C)C)cc(OC)c1OC (configuration not stated)	17.6% (inactive)	
O=C(O)c1ccccc1C(=O)Nc1nc(-c2ccccc2)cs1	1.16% (inactive)	
O=C(NCc1nnc(SCC(=O)N2CCC(Cc3ccccc3)CC2)o1)c1ccco1	-8.68% (inactive)	
Cc1c(CCC(=O)O)c(=O)oc2cc(OCc3ccc(Br)cc3)ccc12	-1.89% (inactive)	
CC1(C(=O)NCCc2c[nH]c3ccccc23)C=CC2(CCCCC2)N1C(=O)c1ccccc1 (configuration not stated)		18.4 µM (active)
COC(=O)C1=C(C(=O)OC)[C@@H]2N(C)c3ccccc3[C@@]23C[C@@H](C(=O)OC)N(C(=O)c2ccco2)C3=N1	2.69% (inactive)	
Cc1cc(Cl)ccc1NC(=S)NCCCN1CCCC1=O	23.4% (inactive)	
CCOc1ccc(NC(=O)C2CCCN(C(=O)Nc3ccccc3)C2)cc1 (configuration not stated)	0.551% (inactive)	
COc1cc(OC)cc(C(=O)NNC(=O)CCOc2ccccc2OC)c1	12.8% (inactive)	
CCCCC/C=C\C/C=C\CCCCCCCCCC(=O)O	-5.48% [at 4.12 µM] (inactive)	
O=S(=O)(Nc1ccc(-c2ccc(N3CCOCC3)nn2)cc1)c1cc(Cl)ccc1Cl	-17.8% (inactive)	
Nc1ncnc2c1ncn2[C@@H]1O[C@H](C(=O)NS(=O)(=O)c2c(Cl)nc3sccn23)[C@@H](O)[C@H]1O	2.79% (inactive)	
O=C(/C=C/c1ccccc1)c1ccccc1O		10.3 µM (active)
CCOc1ccccc1N(CC)C(=O)Nc1cn(C)c(=O)c2ccccc12	-28.1% (inactive)	
COc1cccc(NC(=O)N(Cc2cn(C)c3ccccc23)C2CCCCCC2)c1		5.8 µM (active)
COCCNC(=O)C(c1ccc(O)cc1)N(C(=O)CCC(=O)Nc1nccs1)c1ccc(C)cc1 (configuration not stated)	1.09% (inactive)	
COc1cc(C)ccc1OCC(=O)OCC(=O)c1ccc[nH]1	11.1% (inactive)	
CC(=O)NC1=NN(C(C)=O)C(C)(CCS(=O)(=O)c2ccc(Cl)c(Cl)c2)S1 (configuration not stated)	13% (inactive)	
N#Cc1ccc(-c2nc3c(Cl)cc(C(F)(F)F)cn3c2Cc2ccccc2C(F)(F)F)cc1	-1.15% (inactive)	
COc1ccc(Nc2nc(N)nc(CSC(=S)N3CCC(C)CC3)n2)cc1	-19.7% (inactive)	

SMILES	activity change, negative = growth inhibition	Potency
COc1ccc(C/C(C)=N/NC(=O)c2cc(C)oc2C)cc1	0.402% (inactive)	
COc1ccc(CCNC(=O)CN2C(=O)CCSc3ccccc32)c(OC)c1	28.7% (inactive)	
Nc1nc(NCc2ccccc2)n(-c2ccccc2)n1	-6.22% (inactive)	
C=CCn1c(CNS(=O)(=O)c2ccc(Br)cc2)nnc1SC	-1.07% (inactive)	
O=C(CCN1C(=O)C2C3CCC(C3)C2C1=O)Nc1ccc(Cl)cc1Cl (configuration not stated)	1.93% (inactive)	
O=C(CN(Cc1ccccc1)C(=O)CCC(=O)Nc1ccccn1)NCCc1ccccc1	-26.5% (inactive)	
NS(=O)(=O)c1cc(C(=O)OCC(=O)NNC(=O)c2ccccc2)ccc1Cl	4.84% (inactive)	
CCOC(=O)c1cnc2c(c(C)nn2CC)c1Cl	5.09% (inactive)	
COc1ccc(Nc2nc(=O)[nH]nc2C)cc1	-17.5% (inactive)	
Cc1cc2ccccc2n1CCNC(=O)c1ccc(F)cc1		14.6 µM (active)
CCc1ccc(NS(=O)(=O)c2ccc3[nH]cc(C(=O)NCCc4cccc(C)c4)c(=O)c3c2)cc1	-27.2% (inactive)	
C=CCOc1ccc(/C=C/C(=O)OC(C)C(=O)Nc2ccc(NC(C)=O)cc2)cc1 (configuration not stated)	4.08% (inactive)	
O=C(COc1ccccc1F)OCc1cc(=O)n2nc(C3CCCCC3)sc2n1	-2.79% (inactive)	
CC(C)Oc1ccc(CN2CCC2(C)C(=O)NCc2ccc(C(F)(F)F)cc2)cc1 (configuration not stated)		25.9 µM (active)
COc1ccc(-c2cc(C(=O)NC(C(=O)O)C(C)C)c(C)o2)cc1OC (configuration not stated)	6.13% (inactive)	
O=C(C(Cl)Cl)N1CCN(c2ccccn2)CC1	6.47% (inactive)	
Cc1cc(C)c2cc(CN(Cc3nnnn3Cc3ccc(F)cc3)C3CCCC3)c(=O)[nH]c2c1		14.6 µM (active)
COc1ccc2sc(-c3ccc(N(C)C)cc3)c(-c3ccc4cc[nH]c4c3)c2c1	-26.4% (inactive)	
CCOC(=O)[C@H](CCc1ccccc1)N[C@@H](C)C(=O)N1CC2(C[C@H]1C(=O)O)SCCS2	-0.389% (inactive)	
O=C(CN1CCN(S(=O)(=O)c2cccc(Cl)c2)CC1)N1CCCCC1	-12.1% (inactive)	
CC1CN(C(=O)CCC(=O)NC2CCN(Cc3ccccc3)CC2)c2ccccc2O1 (configuration not stated)		23.1 µM (active)
COc1ccc(NC(=O)C2CCCN(S(=O)(=O)c3c(C)[nH]c(=O)[nH]c3=O)C2)c(OC)c1 (configuration not stated)	20.1% (inactive)	
O=C(CCc1ccc(O)cc1)NN=Cc1cc(Br)ccc1O		8.2 µM (active)
Cc1ccnc(NS(=O)(=O)c2ccc(NC(=O)c3ccc(S(=O)(=O)N(C)C)cc3)cc2)n1	-11.2% (inactive)	
c1ccc(C[C@H]2CNCCN2CCC23CC4CC(CC(C4)C2)C3)cc1		10.3 µM (active)
Cc1ccc(N(C(=O)Cc2cccs2)C(C(=O)NCC2CCCO2)c2ccncc2)cc1 (configuration not stated)	0.789% (inactive)	

SMILES	activity change, negative = growth inhibition	Potency
COC(=O)c1ccc(COc2ccc(C#N)cc2)o1	-0.114% (inactive)	
O=C(CC[C@H]1O[C@@H](n2ccc(=O)[nH]c2=O)[C@H](O)[C@@H]1O)N[C@H](Cc1ccccc1)C(=O)NCCCN1CCCC1=O	3.41% (inactive)	
COC(=O)c1cc(C(=O)N(Cc2ccccc2)c2ccccn2)cc([N+](=O)[O-])c1	1.49% (inactive)	
Nn1c(SCC(=O)Nc2ccc3c(c2)CCC3)nnc1C1CC1	4.68% (inactive)	
CC(=O)Nc1ccc(SCC(=O)NC(=O)c2ccc(Cl)cc2)cc1	-14.9% (inactive)	
Cc1cc(C)nc(NS(=O)(=O)c2ccc(NC(=O)c3cc(=O)c4ccc(C)c(C)c4o3)cc2)n1	-16.9% (inactive)	
CCOC(CNC(=O)C(=O)NCC(c1ccco1)N1CCN(c2ccc(OC)cc2)CC1)OCC (configuration not stated)	-12.4% (inactive)	
COc1cc(OC)c(C2C=C(C(=O)O)Nc3ncnn32)cc1OC (configuration not stated)	0.986% (inactive)	
COc1ccccc1NC(=O)C(C)OC(=O)CC1CCCC1 (configuration not stated)	0.0071% (inactive)	
CCOC(=O)[C@H]1[C@H]2COc3cc(OC)ccc3[C@@H]2N2C(=O)N(c3ccc(Br)cc3)C(=O)[C@@]12C		25.9 µM (active)
CN(C)N1C(N)=C(C#N)C(c2ccc(Br)cc2)C2=C1CCCC2=O (configuration not stated)	5.39% (inactive)	
COc1cc(OC)cc(C(=O)Nc2ccc(S(=O)(=O)Nc3cc(C)on3)cc2)c1	-1.33% (inactive)	
CCC1CN(CCNC(=O)c2ccsc2)Cc2cc(OC)ccc2O1 (configuration not stated)	9.24% [at 9.04 µM] (inactive)	
Cc1ccc(CC(=O)N(C)CC(=O)N(CC(C)C)c2c(N)n(CC(C)C)c(=O)[nH]c2=O)cc1C	2.72% (inactive)	
Cc1ccc(C2CC(c3cccc(C)c3)n3nc(N)nc3N2)cc1 (configuration not stated)	-24.1% (inactive)	
COc1ccccc1N1CCN(Cc2ccc(OC)c3ccccc23)CC1		16.4 µM (active)
COC(=O)[C@@H]1CCCN1C(=O)c1cc(COc2cccc3cccnc23)on1	-13.8% (inactive)	
Cc1cc(C)cc(C(=O)N2CCN=C2SCc2ccc([N+](=O)[O-])cc2)c1		inactive
CCCCN1CC(COCc2ccccc2)OCCS1(=O)=O (configuration not stated)	6.67% (inactive)	
O=C(Nc1cccc(S(=O)(=O)N2CCCCC2)c1)c1ccc2c(c1)OCO2		25.9 µM (active)
CCCc1nc(-c2cc3cc(C)ccc3[nH]c2=O)no1	-11.1% (inactive)	
COc1ccc(CCNC(=O)CN2CCC(n3nnc4cc(F)ccc43)CC2)cc1OC	1.72% (inactive)	
Cc1cc(C(F)F)nn1CC(=O)NC1CCCCCC1	3.43% (inactive)	
CN(C)c1cc[n+](Cc2ccccc2)cc1		0.58 µM (active)
